PD-1 reverse act = reversal of PD-1 mediated T-cell inhibition; AID 2316; activation, % (no concentration beside the values); primary human CD4 T cells, PD-L1 beads, CellTiter-Glo 96 h; 29,000 tested, under 10 active; call rule not given here;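 also: 0% = median vehicle wells and 100% = positive control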
MITF inhib = inhibitors of MITF; TRPM1 promoter luciferase, luminescence, 24 h; inhibition, % (concentration not given with the values); 37,000 compounds, 0.28% hits; AID 2240; in the data active = inhibition above about 85%;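 also: human melanocyte line stably carrying TRPM1 promoter luciferase reporter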
NOMO-1 viab = STK33 inhibitor candidate reducing NOMO-1 cell viability; inhibition, % (concentration not given with the values); 37,000 compounds, 7.5% hits; AID 2330; NOMO-1 AML viability, CellTiter-Glo luminescence, 72 h; in the data active = inhibition above about 80%
ROS inducer = inducers of reactive oxygen species in cancer cells; U2OS ROS induction, H2DCF-DA fluorescence; ROS induction (% of piperlongumine), % at 10 µM; 46,000 compounds, 2% hits; AID 624156; in the data active = ROS induction above about 79%, passing the limit was not always enough;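 also: 0% = DMSO vehicle median and 100% = reference compound median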
YB-1 expr inh = YB-1 expression inhibition; U2OS, qRT-PCR YB-1 vs CDIP delta delta Cp, 16 h; stronger effect = higher value; zero = DMSO, each unit about twofold; delta delta Cp (YB-1 minus CDIP) (no concentration beside the values); 30,000 compounds, 0.37% hits; AID 434959;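 active = delta delta Cp rounded down to an integer at or above 3, about 3 SD of DMSO wells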;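 also: higher means less YB-1 transcript or more CDIP transcript relative to DMSO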
An asterisk follows results filed as active; ? = inconclusive; / = no result given. This is one part of a sample in which hits are shown more often than they occur.

SMILES | PD-1 reverse act | MITF inhib | NOMO-1 viab | ROS inducer | YB-1 expr inh
COc1ccc(S(=O)(=O)N2CCOCC2)cc1C(=O)NCCN1CCOCC1 | 2 | -10 | 9 | -4 | /
Cc1ccccc1/C=N/NC(=O)CCCCCC(=O)O | / | / | / | -19 | -0.014
C=C1CC[C@@H]2[C@](C)(CO)[C@H](O)CC[C@@]2(C)[C@@H]1CC(O)C1=CCOC1=O (some centres not stated) | -6 | -22 | 106* | -10 | -0.31
C=CCNC(=O)[C@H]1[C@@H]2C(=O)O[C@@H](c3ccccc3)[C@@H](c3ccccc3)N2[C@@H](c2ccc(OCCO)cc2)[C@]12C(=O)N(C(=O)OCCOC)c1ccc(C#CC3=CCCCC3)cc12 | / | / | / | 122* | 0.0068
N#Cc1cccc(NC(=O)CCCN2C(=O)c3ccccc3C2=O)c1 | 2 | -3 | 12 | 8 | /
CCC(C)[C@H]1C(=O)O[C@H](C(C)C)C(=O)N(C)[C@@H](C(C)C)C(=O)O[C@H](C(C)C)C(=O)N(C)[C@@H](C(C)C)C(=O)O[C@H](CC(C)C)C(=O)N1C (some centres not stated) | -14 | 78 | 119* | -4 | 0.71
Cc1ccc(S(=O)(=O)N(C)C[C@H]2Oc3c(NS(=O)(=O)c4c(C)noc4C)cccc3C(=O)N([C@H](C)CO)C[C@H]2C)cc1 | -1 | 4 | 31 | 0 | 0.12
C[C@@H]1CCCCO[C@H](CN(C)Cc2ccc(Cl)c(Cl)c2)[C@@H](C)CN([C@H](C)CO)C(=O)c2cc(NS(=O)(=O)c3ccc(Cl)cc3)ccc2O1 | -5 | 53 | 116* | 17 | 0.16
CSc1nnc2c(n1)OC(C)N(C(C)=O)c1ccccc1-2 (configuration not stated) | 0 | -13 | 7 | 12 | 0.18
Cc1noc(C)c1NC(=O)Nc1cccc2c1O[C@@H](CN(C)CC1CCCCC1)[C@@H](C)CN([C@H](C)CO)C2=O | 2 | -2 | 21 | -12 | -0.14
C[C@H](CO)N1C[C@H](C)[C@@H](CN(C)Cc2ccc(C(=O)Nc3ccccc3N)cc2)Oc2c(NS(=O)(=O)c3ccccc3)cccc2C1=O | 2 | -10 | 53 | 18 | -0.95
C[C@@H]1CCCCO[C@H](CN(C)Cc2ccc(C(F)(F)F)cc2)[C@@H](C)CN([C@H](C)CO)C(=O)c2cc(NC(=O)c3ccncc3)ccc2O1 | / | -5 | 18 | 17 | 0.2
C[C@@H]1CCCCO[C@H](CN(C)Cc2ccc(C(=O)Nc3ccccc3N)cc2)[C@@H](C)CN([C@H](C)CO)C(=O)c2cc(NS(=O)(=O)c3cccs3)ccc2O1 | -2 | 16 | 127* | 8 | -0.58
C[C@H]1CN([C@@H](C)CO)C(=O)c2cccc(NC(=O)c3nc4ccccc4s3)c2O[C@H]1CN(C)Cc1ccc(Oc2ccccc2)cc1 | 1 | -15 | 47 | 95* | -0.15
O=C(O)CSc1c[nH]c2ccccc12 | / | 43 | 27 | / | /
CCOC(=O)c1c(CS(=O)c2ccc(Cl)cc2)oc2c(F)c(F)c(F)c(F)c12 (configuration not stated) | / | / | / | -3 | /
O=C(Nc1ccccc1[N+](=O)[O-])c1cc(S(=O)(=O)Nc2ccccc2)ccc1Cl | 1 | 8 | -7 | 1 | /
C[C@@H]1CN([C@@H](C)CO)C(=O)Cc2cc(NC(=O)CCC(F)(F)F)ccc2O[C@@H]1CN(C)CC1CCCCC1 | 1 | 2 | 17 | -5 | -0.11
C[C@@H]1CN([C@@H](C)CO)C(=O)Cc2cc(NS(=O)(=O)c3cccs3)ccc2O[C@@H]1CN(C)C(=O)Nc1ccccc1 | 2 | 5 | 7 | -3 | 0.093
Cc1c(/C=C/c2ccc(Cl)cc2Cl)c(=O)n(-c2ccccc2)n1C | 1 | 20 | 38 | 60 | 0.48
Cc1ccc(S(=O)(=O)CCSc2sc(C#N)c3c2C(=O)CC(C)(C)C3)cc1 | -2 | -17 | 94* | 125* | 0.079
O=C1O[C@H](c2ccccc2)[C@H](c2ccccc2)N2[C@H]1[C@@H](C(=O)N1CCCCCCC1)[C@]1(C(=O)Nc3ccc(C#CC4=CCCCC4)cc31)[C@H]2c1ccc(OCCO)cc1 | / | / | / | 100* | 0.088
C[C@H]1CN([C@@H](C)CO)C(=O)Cc2cc(NC(=O)Nc3ccc(C(F)(F)F)cc3)ccc2O[C@@H]1CN(C)CC1CCCCC1 | 1 | -19 | 125* | 0 | -0.19
COCCOC(=O)N1C(=O)[C@@]2(c3cc(C#CCC(C(=O)OC)C(=O)OC)ccc31)[C@H](C(N)=O)[C@H]1C(=O)O[C@H](c3ccccc3)[C@H](c3ccccc3)N1[C@@H]2c1ccccc1OCCO | / | / | / | 162* | -0.15
CC(C)c1ccc(C2C(C#N)=C(N)C(C#N)(C#N)C3=CCN(C)CC32)cc1 (configuration not stated) | -3 | 14 | 105* | 68 | -0.74
SMILES | PD-1 reverse act | MITF inhib | NOMO-1 viab | ROS inducer | YB-1 expr inh
Cc1ccc(S(=O)(=O)N(C)C[C@@H]2Oc3c(NC(=O)c4ccc(-c5nccs5)cc4)cccc3C(=O)N([C@H](C)CO)C[C@@H]2C)cc1 | -4 | 29 | 82* | -2 | 0.25
CCc1nnc(SCC(=O)NCc2ccc(C)cc2)c2cc3sccc3n12 | / | / | / | -4 | /
COc1ccc([Si](C)(C)[C@@H]2[C@@H](CCn3cc([C@H](O)c4ccccc4)nn3)O[C@]3(C(=O)N(Cc4ccc(N5CCC5=O)cc4)c4ccccc43)[C@H]2C)cc1 | / | / | / | 58 | 0.58
CCN(CC)CCCC(C)Nc1c2ccc(Cl)cc2nc2ccc(OC)cc12 (configuration not stated) | / | -118 | 114* | 9 | 0.38
COC(=O)CCCCCCC(=O)N/N=C/c1cc(F)ccc1O | / | / | / | 3 | 0.52
Cc1ccc(S(=O)(=O)Nc2ccc3c(c2)CC(=O)N([C@@H](C)CO)C[C@@H](C)[C@@H](CN(C)Cc2ccc(C(=O)Nc4ccccc4N)cc2)O3)cc1 | 1 | 11 | 109* | 53 | 0.29
COC(=O)COc1ccc(NC(=O)c2ccc(NC(C)=O)cc2)cc1 | -5 | -8 | 118* | 60 | /
c1ccc(CN(CCN(Cc2ccccn2)Cc2ccccn2)Cc2ccccn2)nc1 | -51 | 88* | 98* | -2 | -0.37
C[C@H](CO)N1C[C@H](C)[C@H](CN(C)S(=O)(=O)c2ccc(Cl)cc2)Oc2c(NC(=O)CCCCCC(=O)Nc3ccccc3N)cccc2C1=O | 0 | 14 | 119* | ? | -0.16
C[C@@H]1CCCCO[C@H](CN(C)Cc2ccc(C(F)(F)F)cc2)[C@@H](C)CN([C@H](C)CO)C(=O)c2cc(NC(=O)Nc3ccccc3)ccc2O1 | -4 | 19 | 74 | 137* | 0.084
O=C(CSc1nc2sc3c(c2c(=O)n1-c1ccccc1)CCCC3)Nc1ccccc1 | / | -3 | 29 | / | /
CSc1ccc(-c2cc(=O)c3ccccc3o2)cc1 | / | / | / | 31 | /
C[C@@H]1CN([C@H](C)CO)C(=O)Cc2cc(NC(=O)Cc3ccccc3)ccc2O[C@@H]1CN(C)Cc1ccc(Cl)c(Cl)c1 | -4 | 28 | 127* | ? | -0.042
COc1ccc(S(=O)(=O)Nc2cccc3c2O[C@H](CN(C)Cc2ccc(C(=O)Nc4ccccc4N)cc2)[C@@H](C)CN([C@@H](C)CO)C3=O)cc1 | -2 | 41 | 129* | 20 | -0.17
Cc1ccc(S(=O)(=O)N(C)C[C@H]2Oc3ccc(NC(=O)Nc4ccc(C(F)(F)F)cc4)cc3C(=O)N([C@H](C)CO)C[C@H]2C)cc1 | -2 | 24 | 92* | -1 | 0.12
Cc1c(C(=O)O)oc2ccc(S(=O)(=O)NCCc3ccccc3)cc12 | / | / | / | -5 | /
O=C1O[C@H](c2ccccc2)[C@H](c2ccccc2)N2[C@H]1[C@@H](C(=O)N1CCCCCCC1)[C@]1(C(=O)Nc3ccc(C#CC4(O)CCCCCC4)cc31)[C@H]2c1ccccc1OCCO | / | / | / | 50 | -0.35
COc1ccccc1NC(=O)CN1C(=O)C2C3CCC(C3)C2C1=O (configuration not stated) | -2 | 38 | 10 | / | /
CCc1c(C#N)c(SCC(=O)c2c(C)[nH]c3ccccc23)nc2c1C(=O)CC(C)(C)C2 | -4 | 12 | -5 | 0 | /
C[C@@H]1CN([C@H](C)CO)C(=O)c2cccc(NS(=O)(=O)c3ccc(Cl)cc3)c2O[C@H]1CN(C)Cc1ccc(C(=O)Nc2ccccc2N)cc1 | -1 | 12 | 67 | 16 | 0.1
C[C@H](CO)N1C[C@H](C)[C@H](CN(C)Cc2ccc(C(=O)Nc3ccccc3N)cc2)Oc2c(cccc2N(C)C)C1=O | 0 | 24 | 124* | 44 | 0.55
